In the library only some 12% were active in any assay of this set; here they are far more common.
VP16 counter = Gal4-VP16 reporter inhibition counter-screen. Drosophila S2 Gal4-VP16 UAS-luciferase, luminescence, 20 h. hit rate 3.5% among 310,000. AID 2546. Potency, µM (series often up to 53.6 µM), without a hit: at the top dose activity, negative = inhibition, usual class: inhibitors;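 further: Gal4-VP16 expression switched on by copper sulfate through the metallothionein promoter; nearly all actives have a fitted effect of over 50% in size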
Sfp PPTase inh = inhibitors of Bacillus subtilis Sfp phosphopantetheinyl transferase; Potency, µM, for inactives: largest response in the series, negative = inhibition, most hits filed as inhibitors; Q9F4F7; hit rate 3.5% among 310,000; AID 1490; Biochemical Sfp PPTase activity, qHTS;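 further: the enzyme is Sfp with the accession as filed and its product quenches rhodamine fluorescence; 0% = enzyme reaction without inhibitor and -100% = no enzyme wells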
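After 15 min at room temperature with compound, 15 nM Sfp received 5 uM rhodamine-CoA plus 12.5 uM BHQ-2-ybbR (50 mM Hepes pH 7.6, 10 mM MgCl2). Rate came from the fluorescence difference over 30 min, ex 525/em 598 nm.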
RORg inh = ROR gamma (mouse) transcription inhibition | Drosophila S2 Gal4-RORgamma UAS-luciferase reporter, 20 h | Potency, µM (series often up to 53.6 µM), for the others: top-dose activity change, negative = inhibition, hits mostly inhibitors | hit rate 5.4% among 310,000 | AID 2551; further: nearly all actives have a fitted effect of over 60% in size
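Stable Schneider cell line, Gal4 DNA-binding domain fused to ROR gamma, UAS-luciferase. Cmpd 1 hr RT → CuSO4 700 uM final → 20 hr RT → luciferase reagent 10 min → luminescence.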
PLK1 PBD block = blocks phosphopeptide binding to human PLK1 polo-box domain. P53350. Plk1 PBD binding of FITC phosphopeptide, fluorescence polarization. Potency, µM, inactives show max response, negative = inhibition, usual class: inhibitors. hit rate 2.8% among 360,000. AID 720504; further: series mostly up to about 57 µM; nearly all actives have a fitted effect of over 65% in size
ALDH1A1 inh = ALDH1A1 (human) enzyme inhibition; P00352; Purified ALDH1A1, NADH fluorescence, propionaldehyde substrate; Potency, µM (doses to about 75.3 µM), for inactives: at the highest dose activity, negative = inhibition, hits mostly inhibitors; hit rate 7.3% among 220,000; active means well fitted inhibition curve with a large enough effect, not every such curve was filed as active; inconclusive means small, poorly fitted or top-dose-only effect, or another doubt; inactive means no such curve, though single readings can be large or run the other way;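 further: plate controls were no enzyme wells and a reference inhibitor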
Target sequence (P00352 whole entry, looked up): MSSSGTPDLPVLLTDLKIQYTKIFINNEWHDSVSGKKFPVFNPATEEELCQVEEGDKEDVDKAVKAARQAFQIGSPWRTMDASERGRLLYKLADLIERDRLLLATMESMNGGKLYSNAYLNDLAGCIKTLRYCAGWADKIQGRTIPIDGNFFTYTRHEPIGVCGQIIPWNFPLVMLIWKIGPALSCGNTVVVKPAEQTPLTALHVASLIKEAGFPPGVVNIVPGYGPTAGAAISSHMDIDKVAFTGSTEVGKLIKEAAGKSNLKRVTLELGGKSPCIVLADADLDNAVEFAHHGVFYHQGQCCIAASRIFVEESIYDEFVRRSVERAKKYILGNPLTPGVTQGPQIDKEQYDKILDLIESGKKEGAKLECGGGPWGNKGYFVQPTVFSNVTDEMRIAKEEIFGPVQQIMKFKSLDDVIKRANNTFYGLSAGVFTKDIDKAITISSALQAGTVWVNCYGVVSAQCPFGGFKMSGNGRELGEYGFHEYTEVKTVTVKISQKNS
Starred values were filed as active, the others as inactive. Unless noted, the call rests on the fitted dose curve; in most records, active means well fitted curve in the direction sought with a large enough effect; inconclusive means small, poorly fitted or top-dose-only effect, or another doubt; inactive means no such curve, though single readings can be large; an effect the other way counts as inactive or inconclusive. Unless noted, on the % scale 0 is the no-effect control and ±100 the full control effect; potency means the concentration at half of the fitted maximal effect.

What do the screens show for `CN(C)c1ccc(CC(=O)N2CCCCC2c2cc(C(=O)Nc3cccc4c3CCCC4)no2)cc1` (stereo not drawn)?
PLK1 PBD block: -3%

Results for CCn1cc(C(=O)NCC2CCCO2)c(=O)c2cc(S(=O)(=O)N(C)C)ccc21 (stereo not drawn) ?
VP16 counter: -2%; Sfp PPTase inh: 15%; RORg inh: 14%; PLK1 PBD block: -4%; ALDH1A1 inh: 4%

What do the screens show for `CCCCCOCC1CC(C/C(C)=N/NC(N)=S)C(=O)O1` (stereo not drawn)?
VP16 counter: -7%; Sfp PPTase inh: 45µM*; RORg inh: inconclusive; PLK1 PBD block: 27µM*; ALDH1A1 inh: inconclusive

Results for O=C(CN(Cc1ccco1)C(=O)CNS(=O)(=O)c1ccc(Cl)cc1)NCc1ccc(F)cc1 ?
PLK1 PBD block: 27µM*

What do the screens show for `CC(CSc1nc2ccccc2s1)Cn1c(N2CCCC2)nc2c1c(=O)[nH]c(=O)n2C` (stereo not drawn)?
VP16 counter: -1%; Sfp PPTase inh: -4%; RORg inh: inconclusive; PLK1 PBD block: -10%; ALDH1A1 inh: 8%

How did O=c1oc2cc(OCc3c(F)cccc3Cl)ccc2cc1-c1ccccn1 do in these assays?
VP16 counter: -7%; Sfp PPTase inh: -8%; RORg inh: -1%; PLK1 PBD block: -4%; ALDH1A1 inh: -1%

How did O=C(N/N=C/c1ccc(Br)s1)c1ccccn1 do in these assays?
VP16 counter: 4µM*; Sfp PPTase inh: -15%; RORg inh: inconclusive; PLK1 PBD block: -5%; ALDH1A1 inh: -11%

How did Cc1cc(C(=O)N/N=C/c2cccc(Cl)c2Cl)no1 do in these assays?
VP16 counter: 10%; Sfp PPTase inh: -1%; RORg inh: 40%; PLK1 PBD block: -5%; ALDH1A1 inh: 14%

How did Oc1ccc(CN2CCC(Cc3ccccc3)CC2)c2cccnc12 do in these assays?
VP16 counter: 4.5µM*; Sfp PPTase inh: 19%; RORg inh: 2.2µM*; PLK1 PBD block: 0%; ALDH1A1 inh: 5%

How did Cc1ccsc1C1C=C(c2cccc(Br)c2)Nc2ncnn21 (stereo not drawn) do in these assays?
VP16 counter: inconclusive; Sfp PPTase inh: 45µM*; RORg inh: 7.9µM*; PLK1 PBD block: -29%; ALDH1A1 inh: -7%

What do the screens show for `O=S(=O)(/C=C/c1ccccc1)NC1CCCCCC1`?
VP16 counter: -7%; Sfp PPTase inh: 8%; RORg inh: 6%; PLK1 PBD block: 27µM*; ALDH1A1 inh: 1%

Results for Cn1cc(P(=S)(N2CCOCC2)N2CCOCC2)cc1P(=O)(N1CCOCC1)N1CCOCC1 ?
VP16 counter: -1%; Sfp PPTase inh: 50µM*; RORg inh: 8%; PLK1 PBD block: 13µM*; ALDH1A1 inh: inconclusive

How did COc1ccccc1CNS(=O)(=O)CCNCc1ccco1 do in these assays?
PLK1 PBD block: -9%

How did Cc1ccc(-n2c(N)c(C(=O)N3CCCCC3)sc2=S)cc1 do in these assays?
VP16 counter: 4%; Sfp PPTase inh: 45µM*; RORg inh: 39%; PLK1 PBD block: 24µM*; ALDH1A1 inh: 10µM*

How did CCC(=O)N[C@@H]1C=C[C@@H](CC(=O)NCc2ccccc2F)O[C@@H]1CO do in these assays?
PLK1 PBD block: -8%

What do the screens show for `CCOC(=O)c1c(-c2ccncc2)csc1N`?
VP16 counter: 2%; Sfp PPTase inh: -11%; RORg inh: -42%; PLK1 PBD block: inconclusive; ALDH1A1 inh: inconclusive

Results for O=C1CCCN2N=C(SCC(=O)Nc3ccc([N+](=O)[O-])cc3)SC2=N1 ?
VP16 counter: 2%; Sfp PPTase inh: 0%; RORg inh: -12%; PLK1 PBD block: 38µM*

What do the screens show for `O=C(Nc1nc2n(n1)C(c1ccc(Cl)cc1)CC(c1ccc(Cl)cc1)N2)c1ccco1` (stereo not drawn)?
VP16 counter: 3.5µM*; Sfp PPTase inh: 16%; RORg inh: 3.2µM*; PLK1 PBD block: -1%; ALDH1A1 inh: -7%

What do the screens show for `Cc1cc(C(=O)COC(=O)c2ccc(O)cc2)c(C)n1CC1CCCO1` (stereo not drawn)?
VP16 counter: -21%; Sfp PPTase inh: 11%; RORg inh: 7.1µM*; PLK1 PBD block: inconclusive; ALDH1A1 inh: inconclusive

What do the screens show for `O=C(Nc1ccccc1C(=O)O)c1ccc(Br)o1`?
VP16 counter: 0%; Sfp PPTase inh: 28%; RORg inh: -14%; PLK1 PBD block: 1%; ALDH1A1 inh: 4µM*

What do the screens show for `O=C(CCn1cnc(-c2ccccc2)c1-c1ccccc1)N/N=C/c1ccccc1O`?
VP16 counter: 2.8µM*; Sfp PPTase inh: 6%; RORg inh: inconclusive; PLK1 PBD block: inconclusive; ALDH1A1 inh: -7%

From PubChem BioAssay
